The list is not random: actives were taken first. Their share in the collection is about 1.6%.
KCNQ2 block = inhibitors of rat KCNQ2 potassium channel; O88943; CHO-K1 KCNQ2, FluxOR thallium flux, 20 min; stronger effect = lower value; B-score at 10 µM; 1.1% of 310,000 active;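 active = fluorescence ratio B-score at most minus 3 library SDs, with starting brightness B-score within 2 library SDs, cut at about -5.5 in these data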
KCNQ2 pot = enhances the rat KCNQ2 potassium channel; B-score at 10 µM; CHO-K1 KCNQ2, FluxOR thallium flux fluorescence; stronger effect = higher value; 0.54% of 310,000 active; AID 2239; O88943;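 active = fluorescence ratio B-score at least 3 SD of library B-scores, with initial fluorescence B-score within 3 of them, cut at about 5.3 in these data; same plate scores as AID 2156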;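 note: B-score of peak minus minimum over baseline fluorescence ratio after K+ and Tl+ stimulus; positive B-score means potentiation of KCNQ2 with more thallium influx and brighter signal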
Kir21 conf inh = confirmation of mouse Kir2.1 potassium channel inhibitors. 41% of 2,300 active. shares compounds with KCNQ2 pot. Tl flux remaining, % of negative control (stronger effect = lower value), % at 10 µM. AID 2032. Kir2.1-expressing cells, FluxOR thallium flux fluorescence; stronger effect = lower value;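 active = Primary-screen hit whose thallium flux fell at least 3 control SD below untreated wells in both duplicates, with normal baseline fluorescence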;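 note: 0% = blank wells without stimulus and 100% = stimulated no-compound controls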
HEK293 ctr = alters thallium flux in parental HEK293 cells, Kir2.1 counter-screen; FluxOR thallium flux fluorescence; 0% = unstimulated blank wells; FluxOR signal as % of negative control (100 = no effect), % at 10 µM; AID 2105; 19% of 2,300 active; shares compounds with KCNQ2 pot;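 active = dye signal at least 3 control SD above or below untreated wells in both duplicates, raw fluorescence within 3, either direction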;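 note: percent is based on the flux ratio of peak minus minimum fluorescence over baseline F0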
CHO-K1 Tl ctr = counter-screen for KCNQ2 potentiators: effect in parental CHO-K1 cells | shares compounds with KCNQ2 pot | FluxOR thallium flux fluorescence; zero = vehicle mean+3SD, 100% = vehicle-minus-blank window | activity increase over 3SD of controls, % at 10 µM | 43% of 1,200 active | AID 2282;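 active = signal rise of at least 3 SD above the untreated control mean, in both duplicate wells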;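 note: counter screen of KCNQ2 potentiator hits so any rise reflects channel-independent effects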
KCNQ1 pot spec = selectivity of KCNQ2 potentiators: effect on human KCNQ1; shares compounds with KCNQ2 pot; CHO KCNQ1 stable, FluxOR thallium flux fluorescence; beyond 3SD, as % of vehicle-control signal; activation over 3SD threshold, % at 10 µM; 28% of 1,200 active; AID 2283;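 active = fluorescence ratio rise of at least 3 SD of vehicle wells above their mean, in both replicate wells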;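 note: 0% = vehicle mean plus 3 SD and 100% = vehicle minus unstimulated blank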
KCNQ2 pot conf = confirmation of rat KCNQ2 potassium channel potentiators; shares compounds with KCNQ2 pot; CHO-KCNQ2 cells, FluxOR thallium flux fluorescence; potentiation, less the hit threshold, % at 10 µM; 68% of 1,200 active;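 active = fluorescence ratio rising 3 SD or more over the vehicle control mean in both replicates, plus primary screen hit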;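 note: peak minus minimum thallium fluorescence divided by baseline after K/Tl stimulus; 0% = vehicle mean plus 3 SD and 100% = vehicle minus unstimulated blank difference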
Kir2-1 sel = tests whether KCNQ2 potentiators also affect mouse Kir2.1. shares compounds with KCNQ2 pot. HEK293 Kir2.1, FluxOR thallium flux fluorescence. activity over 3SD threshold, % at 10 µM. 2% of 1,200 active. AID 2345;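 active = fluorescence ratio rise of at least 3 SD above the vehicle-control mean, seen in both replicates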;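 note: 0% = vehicle mean plus 3 SD and 100% = vehicle minus no-stimulus blank window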
KCNQ2 W236L pot = potentiates the retigabine-insensitive rat KCNQ2 W236L mutant channel; current increase over 3SD of negative controls (%), stronger effect = higher value, % at 25 µM; shares compounds with KCNQ2 pot; 10% of 940 active; CHO KCNQ2-W236L, automated patch clamp current;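 active = current increase at least 3 SD of the untreated controls above them in both duplicate recordings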
Target sequence (O88943 whole entry W236L, looked up): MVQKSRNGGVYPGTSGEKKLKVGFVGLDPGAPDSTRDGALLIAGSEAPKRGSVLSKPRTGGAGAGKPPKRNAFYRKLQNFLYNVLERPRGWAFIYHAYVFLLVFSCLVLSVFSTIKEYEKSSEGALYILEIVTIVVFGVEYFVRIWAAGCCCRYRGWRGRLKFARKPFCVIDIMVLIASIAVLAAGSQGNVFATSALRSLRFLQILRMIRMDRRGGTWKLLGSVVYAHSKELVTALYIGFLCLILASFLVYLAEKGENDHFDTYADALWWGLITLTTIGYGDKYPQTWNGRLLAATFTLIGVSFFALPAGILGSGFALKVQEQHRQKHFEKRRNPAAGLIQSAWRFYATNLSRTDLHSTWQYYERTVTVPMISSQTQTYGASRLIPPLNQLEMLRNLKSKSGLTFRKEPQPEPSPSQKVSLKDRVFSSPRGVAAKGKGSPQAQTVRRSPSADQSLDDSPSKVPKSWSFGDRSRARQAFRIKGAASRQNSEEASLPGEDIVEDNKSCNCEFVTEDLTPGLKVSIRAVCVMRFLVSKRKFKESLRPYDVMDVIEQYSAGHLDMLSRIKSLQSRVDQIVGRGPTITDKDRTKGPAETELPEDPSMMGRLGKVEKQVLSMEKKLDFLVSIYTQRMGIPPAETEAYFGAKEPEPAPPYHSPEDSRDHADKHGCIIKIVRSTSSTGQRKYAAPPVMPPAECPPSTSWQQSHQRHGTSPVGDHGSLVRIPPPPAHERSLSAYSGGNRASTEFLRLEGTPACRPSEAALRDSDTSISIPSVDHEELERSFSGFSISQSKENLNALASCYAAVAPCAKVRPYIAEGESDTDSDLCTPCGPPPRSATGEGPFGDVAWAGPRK
An asterisk follows results filed as active; i = inactive; . = not tested or not shown.

SMILES | KCNQ2 block | KCNQ2 pot | Kir21 conf inh | HEK293 ctr | others
COC(=O)c1cccc(NC(=S)Nc2ccccc2Cl)c1 | i | 0.44 | . | .
N/C(=N\OC(=O)CSc1ccccc1)c1ccc([N+](=O)[O-])cc1 | i | . | . | .
CCc1ccc(O)c(CNCCNCc2cc(CC)ccc2O)c1 | i | 2.82 | 50.0%* | i
OCCNCc1ccc(OCc2ccc(Cl)cc2Cl)cc1 | i | . | 31.0%* | i
COc1ccc(N2C(=S)NC3CS(=O)(=O)CC32)cc1 (centres undefined) | i | 0.08 | . | .
CSc1ncc(Cl)c(C(=O)Nc2nnc(SC/C=C/c3ccccc3)s2)n1 | i | 5.48* | i | i | CHO-K1 Tl ctr=6.5*;KCNQ1 pot spec=-27.7;KCNQ2 pot conf=-2.2;Kir2-1 sel=-35.9;KCNQ2 W236L pot=i
COc1ccc(CNC(=O)CN(C(=O)CCC(=O)Nc2ccccn2)c2ccc3c(c2)OCO3)cc1 | i | . | . | .
Cc1nc2ccccc2nc(C)c1=NOCc1ccccc1Cl | i | . | . | .
Cc1ccc(Nc2cc(C)nc3c(C)cccc23)cc1 | i | 1.37 | 35.5%* | i
CCN(CC)S(=O)(=O)c1ccc(N2CCCC2)c(C(=O)OCC(=O)Nc2cc(C)on2)c1 | i | 0.51 | . | .
C=CCn1c(SC/C=C/c2ccccc2)nnc1-c1sc(N)nc1C | i | . | 60.0%* | i
CCOC(=O)N/N=C\c1ccc([N+](=O)[O-])o1 | i | . | . | .
COc1ccc(CCNC(=O)c2ccccc2N(C)S(=O)(=O)c2ccccc2)cc1 | i | 0.14 | . | .
CCN(CC)C(=S)NC(=O)c1ccc(OC)c(Br)c1 | i | 2.19 | . | .
CC1=NN(C(=O)c2ccccc2)C(O)(c2ccc(Br)cc2)C1 (centres undefined) | i | 1.08 | . | .
Cc1cc(C)c(NC(=O)C2CCCO2)c(C)c1NC(=O)C1CCCO1 (centres undefined) | i | . | . | .
CCn1c(=S)sc2c(=O)n(CC(=O)Nc3ccc(C(C)=O)cc3)c(C)nc21 | i | 0.56 | . | .
O=C(NCc1ccc2c(c1)OCO2)C1CCN(S(=O)(=O)c2cccs2)CC1 | i | 1.13 | . | .
COc1cccc(NC(=O)c2ccc3c(c2)CCN3S(C)(=O)=O)c1 | i | 17.1* | i | i | CHO-K1 Tl ctr=2.5*;KCNQ1 pot spec=-13.6;KCNQ2 pot conf=-31.5;Kir2-1 sel=-40.0
Cc1nc2ccccc2c(=O)n1NC(=O)C1CC1 | i | . | . | .
CCn1c(CN(C)c2ccccc2)nc2ccccc21 | i | . | . | .
O=S1(=O)CCS(=O)(=O)C1c1ccccc1 | i | 0.87 | . | .
Cc1ccnc(NCc2ccccc2O)c1 | i | 1.18 | . | .
COc1ccc(-c2cc(=O)oc3cc(OC(C)C(=O)NCCCn4ccnc4)ccc23)cc1 (centres undefined) | i | . | . | .
Cc1ccc(Cl)cc1N(CC(=O)NC(C)c1ccccc1)S(C)(=O)=O (centres undefined) | i | . | . | .
SMILES | KCNQ2 block | KCNQ2 pot | Kir21 conf inh | HEK293 ctr | others
COc1ccc(Cl)c(N2CCN(CCCNC(=O)Nc3ccc(C)cc3)CC2)c1 | i | . | 69.5%* | i
CC1CCN(S(=O)(=O)N2CCC(C(=O)NCc3ccc4c(c3)OCO4)CC2)CC1 | i | 0.08 | . | .
O=C(CCNC(=O)C1CCN(S(=O)(=O)c2ccccc2)CC1)Nc1ccccc1 | i | 0.11 | . | .
Cc1ccc(N2C(=O)N(CC(=O)Nc3cc(F)ccc3C)C(=O)C2C)cc1 (centres undefined) | i | 2.38 | . | .
O=C(CSc1nc(=O)n(CCCN2CCOCC2)c2c1CCCC2)Nc1ccc(Cl)cc1 | i | . | . | .
COc1cccc(CNc2ccc(C)c(Cl)c2)c1 | i | 0.05 | . | .
CC[C@@]12C(=O)N(c3ccc(C)cc3)C(=O)N1[C@H](c1ccc(Br)cc1)[C@@H]1C(=O)N(C(C)(C)C)C(=O)[C@@H]12 | i | . | . | .
Cc1cc(C(=O)CCC(=O)N2CCN(S(=O)(=O)c3cccs3)CC2)c(C)s1 | i | 4.92 | . | .
O=C(COc1ccc(/C=N/NC(=O)C(=O)N2CCCCCC2)cc1)Nc1ccccc1Cl | i | 0.61 | . | .
Cc1ccc(O)c(O)c1 | i | . | . | .
CCN(CC)C(=O)Cn1cc(C(=O)C(=O)NCCc2c[nH]c3ccccc23)c2ccccc21 | i | 0.24 | . | .
O=C1C(=O)N(C/C=C/c2ccccc2)c2ccccc21 | i | . | . | .
S=c1[nH]cnc2scc(-c3ccc(Cl)cc3)c12 | i | 9.61* | i | 142.5%* | CHO-K1 Tl ctr=-5.0;KCNQ1 pot spec=-4.3;KCNQ2 pot conf=13.5*;Kir2-1 sel=-31.4;KCNQ2 W236L pot=i
Cc1nc2nc(-c3cccs3)[nH]c2cc1Br | i | 1.14 | . | .
CCCCN(CCCC)c1nc(OC)nc(-n2nnc(C(C)=O)c2C)n1 | i | 8.03* | i | i | CHO-K1 Tl ctr=-11.5;KCNQ1 pot spec=-7.7;KCNQ2 pot conf=-8.4;Kir2-1 sel=-43.1;KCNQ2 W236L pot=i
CN(C)c1ccc(N/C=C/C(=O)C(C)(C)C)cc1 | i | . | . | .
CCOc1nc(C)cc(C)c1S(=O)(=O)c1cccc(Cl)c1 | i | . | 61.0%* | i
CC(C)(c1ccccc1)c1ccc(OCCCNCCO)cc1 | i | 1.02 | 28.0%* | i
COCCNCC(O)CON=C1c2ccccc2-c2ccccc21 (centres undefined) | i | . | 32.5%* | i
Cc1ccc(-c2nn(-c3ccccc3)cc2CSC(=N)N)cc1 | i | . | i | i
N#Cc1ncccc1CCc1cccc(Cl)c1 | i | 0.49 | . | .
COc1ccc(OC)c(CN2CCN(C(=O)c3cccc(S(=O)(=O)Nc4ccc(C)cc4)c3)CC2)c1 | i | 0.93 | . | .

Bioassay records deposited in PubChem by Johns Hopkins Ion Channel Center.
